Test results: the supplement of paper PMC8387472
Structures can show the parent of a compound that is named as a salt. ± gives the standard deviation of the averaged measurements.

What follows are compounds tested on mESC LDLR-Dup GFP reporter (SpCas9 MH-deletion repair) (assay: fraction of GFP+ cells relative to DMSO control (fold change); higher = more MH-deletion repair to in-frame LDLR (or more editing)). Conditions: 2 µM; 7 days post-transfection.

Compound	fraction of GFP+ cells
Oc1cccc(-c2nc(N3CCOCC3)c3oc4ncccc4c3n2)c1	0.542 ± 0.15
C[C@@H](N)c1ccc(C(=O)Nc2ccnc3[nH]ccc23)cc1	1.54 ± 0.27
CO[C@H]1/C=C/O[C@@]2(C)Oc3c(C)c(O)c4c(O)c(c5c(nc6cc(C)ccn65)c4c3C2=O)NC(=O)/C(C)=C\C=C\[C@H](C)[C@H](O)[C@@H](C)[C@@H](O)[C@@H](C)[C@H](OC(C)=O)[C@@H]1C [Rifaximin]	0.938 ± 0.38
NC(=O)NO [Hydroxyurea]	0.829 ± 0.24
O=C(NC(NC(=S)Nc1ccc(F)c([N+](=O)[O-])c1)C(Cl)(Cl)Cl)C(c1ccccc1)c1ccccc1 (stereo not given)	0.561 ± 0.13
NC(=O)c1nc(F)cnc1O [Favipiravir (T-705)]	0.826 ± 0.25
O=C1NCCc2[nH]c(-c3ccncc3)cc21	1.61 ± 0.078
Cc1cnc(-c2ccccc2C(C)C)nc1NCc1ccc(-n2ccnn2)cc1	0.373 ± 0.22
CCn1cc(-c2ccnc3[nH]c(-c4cccc(CN(C)C)c4)cc23)c(-c2ccc(NC(=O)N(C)C)cc2)n1	0.251 ± 0.13
Cc1nc2c(O)cccc2c(=O)[nH]1	0.926 ± 0.11
Cn1cc(/C=C/C(=O)c2cccc(F)c2)cc1/C=C/C(=O)NO	0.876 ± 0.1
Cn1cc(C(=O)Nc2ccc3c(c2)OCCO3)c2ccccc2c1=O	1.33 ± 0.53
O=C(NCc1ccccc1)c1csc(Nc2ccncn2)n1 [Thiazovivin]	0.987 ± 0.18
O=C(O)c1cc2cccc([N+](=O)[O-])c2[nH]1	1.04 ± 0.19
C=CC(=O)N1C/C(=C\c2ccc([N+](=O)[O-])cc2)C(=O)/C(=C/c2ccc([N+](=O)[O-])cc2)C1	0.723 ± 0.13
C[C@H](CN(C)C)Oc1nc(Nc2cc3cccc(Cl)c3cn2)cnc1C#N	1.28 ± 0.15
Nc1nc2n[nH]nc2c(=O)[nH]1 [Azaguanine-8]	1.43 ± 0.23
C[C@H]1CNCCCN1S(=O)(=O)c1cccc2cncc(F)c12 [Ripasudil (K-115) hydrochloride dihydrate]	1.31 ± 0.45
Cc1nc(N)sc1-c1ccnc(Nc2ccc(N3CCOCC3)cc2)n1	0.334 ± 0.28
O=P(O)(O)C(O)(Cn1ccnc1)P(=O)(O)O [Zoledronic Acid Monohydrate]	1.07 ± 0.25

Compound	fraction of GFP+ cells
O=C(O[C@@H]1Cc2c(O)cc(O)cc2O[C@@H]1c1cc(O)c(O)c(O)c1)c1cc(O)c(O)c(O)c1 [(-)-Epigallocatechin Gallate]	0.828 ± 0.097
O=c1[nH]c(=O)n([C@H]2C[C@H](O)[C@@H](CO)O2)cc1C(F)(F)F [Trifluridine]	2.69
COc1cc2c(Nc3ccc(NC(=O)c4ccccc4)cc3)ncnc2cc1OCCCN1CCOCC1	0.59 ± 0.2
CNNCc1ccc(C(=O)NC(C)C)cc1 [Procarbazine HCl]	1.04 ± 0.053
CS(=O)(=O)OCCCCOS(C)(=O)=O [Busulfan]	1.36 ± 0.93
Oc1nc(-c2ccc(C(F)(F)F)cc2)nc2c1CSCC2	0.752 ± 0.014
O=c1cc(N2CCOCC2)oc2c1ccc1ccccc12	0.548 ± 0.39
O=c1[nH]nc2c3c(cccc13)N=C(CN1Cc3ccccc3C1)N2	0.38 ± 0.041
CC(=O)c1cc([N+](=O)[O-])c(Sc2ccc(F)cc2F)s1	0.785 ± 0.22
O=c1ccc2cc3ccoc3cc2o1 [Psoralen]	1.11 ± 0.41
Nc1ncnc2c1ncn2[C@@H]1O[C@H](CO)[C@@H](O)[C@@H]1O [Vidarabine]	1.26 ± 0.36
COc1ccc(S(=O)(=O)NCc2ccc(C(=O)NCCc3ccc(Cl)cn3)cc2)cc1	0.936 ± 0.16
CN1CCc2c(c3ccccc3n2Cc2ccc(C(=O)NO)cc2)C1 [Tubastatin A HCl]	0.623 ± 0.15
O=c1ccn([C@@H]2O[C@H](CO)[C@@H](O)[C@H]2O)c(=O)[nH]1 [Uridine]	1.24 ± 0.54
CCC[C@H](NC(=O)/C(C#N)=C/c1cccc(Br)n1)c1ccccc1 [Degrasyn (WP1130)]	0.638 ± 0.12
N=C(NOCC(O)CN1CCCCC1)c1cccnc1 (stereo not given)	0.805 ± 0.12
O=C(Nc1cccc(Cl)c1)Nc1ncc(CCNc2ncnc3ccsc23)s1 [SNS-314 Mesylate]	0
O=C(Nc1ccccc1-c1cn2c(CN3CCNCC3)csc2n1)c1cnc2ccccc2n1	1.19 ± 0.68
O=NN(CCCl)C(=O)NCCCl [Carmustine]	1 ± 0.078
CC(=O)c1cc([N+](=O)[O-])c(Sc2cccc(Cl)c2Cl)s1	0.919 ± 0.038
